{
  "source": "the supplement of paper PMC6555819",
  "data": [
    {"system": "RARb homodimer (NR concentration 270 nM)", "assay": "PBM binding z-score (relative to random genomic background probes); higher = stronger binding; sequences stand for … in GC…GCGATTGACAGCGTAGAATGAAGG", "procedure,_shortened": "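Binding z-scores take random background probes as their reference. They come from custom Agilent 4×180K protein-binding microarrays incubated 1 h with ligand-free nuclear receptor dimers, with antibodies against each partner (one per run) detecting binding. Scanned fluorescence was regression-normalized.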", "values": [
      {"sequence": "TCATATAGGTTATACAGGTGAAAGTCGGCATCTA", "PBM binding z-score": 1.48},
      {"sequence": "AGAACGAAGGCACGCTGAGTTGATAGCAGAGTAG", "PBM binding z-score": -0.785},
      {"sequence": "CGTCAAAGTTCAACTACGGTAACGTAAAGCACGC", "PBM binding z-score": 4.21},
      {"sequence": "AGAATGAGGTTATTAAGATAAGGGAATTGCGGTC", "PBM binding z-score": 0.848},
      {"sequence": "TTACCAAGGTGAGCTGAGGACGTTGATCCAACTC", "PBM binding z-score": 0.308},
      {"sequence": "TAGCGTAGGTCATGCGGGCCAGTATAGTGTCGGC", "PBM binding z-score": 2.91},
      {"sequence": "TCAGATAGGTAAAAGGTGAAAGTCGGTGTGGTAA", "PBM binding z-score": 2.19},
      {"sequence": "GCTTGTAGACCAAGGTTAAGAAAGACTAAGCTAA", "PBM binding z-score": 0.241},
      {"sequence": "CCGACTGGGGCAAAGGTTACAATACTCAGTACGA", "PBM binding z-score": 2.22},
      {"sequence": "CCTACTGGGCCACGAAAGGTCACTGATTCAGTGA", "PBM binding z-score": 4.67},
      {"sequence": "GGAACGATGGCAAAGTTGATAGCATCTGTCGACG", "PBM binding z-score": -0.537},
      {"sequence": "ATCTCTAGGTAACCAAGTTCAGTTAATGCCGAAC", "PBM binding z-score": 1.74},
      {"sequence": "ATATGAAGGTTAAGGGTCATTCAGGTTGGTTCGC", "PBM binding z-score": 4.38},
      {"sequence": "CCGACTGGGGCAAACGTTACCATACTCAGTACGA", "PBM binding z-score": 0.0694},
      {"sequence": "TCATATAGGTAAAGGTCAAAGTCGAACGATATGA", "PBM binding z-score": 4.51},
      {"sequence": "TCGAGCAGGTTAGGGGCATTCAGAATGGCGTCGA", "PBM binding z-score": 0.54},
      {"sequence": "ACAGACAGGTGATGGAGGTAACTCAGGCTATCAT", "PBM binding z-score": 0.431},
      {"sequence": "ACTCGGAGGACAAAGGTCAGTGCTACGCCAGTGA", "PBM binding z-score": 4.71},
      {"sequence": "CCTACTGGGCCAGAAAGGTCATTGATGCCGATAA", "PBM binding z-score": 4.36},
      {"sequence": "TTACCAAGGTGACAGGTCGTTGATGCACGCCTTG", "PBM binding z-score": 1.52},
      {"sequence": "CTCGAAAGGTCGTGCTCAGGGGAGTATACCAAAC", "PBM binding z-score": 2.53},
      {"sequence": "ACTTGCGGGTCAACGAGGTTATAGCACGCGTATA", "PBM binding z-score": 3.37}
    ]}
  ]
}
